In PubChem BioAssay (NCATS):
Results filed as inconclusive are left out. Activity calls are given as the source filed them. Calls follow the shape of the dose curve; as a rule, active = well fitted curve in the direction sought with a large enough effect; inconclusive = small, poorly fitted or top-dose-only effect, or another doubt; inactive = no such curve, though single readings can be large; an effect the other way counts as inactive or inconclusive.

Columns and labels:
C33A = experiment: Primary qHTS to identify gynecologic anti-cancer compounds using libraries of approved drugs and bioactive compounds (AID 1345084); details: Gynecologic cancer cell panel viability, ATPlite luminescence, 48 h; series mostly up to 57.5 µM; also: % is scaled to controls: 0 for no effect and ±100 for the full control effect; nearly all actives have a fitted effect of over 55% in size
In short: (§1)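 Five-point cytotoxicity, 48 h drug exposure at 37 C, 5% CO2, on cells seeded 16 h beforehand. ATP content read by ATPlite luminescence.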

CAOV3 = experiment: as above; details: Gynecologic cancer cell panel viability, ATPlite luminescence, 48 h; series mostly up to 57.5 µM
In short: as §1

CASKI = experiment: as above; details: Gynecologic cancer cell panel viability, ATPlite luminescence, 48 h; series mostly up to 57.5 µM
In short: as §1

Es-2 = experiment: as above; details: Gynecologic cancer cell panel viability, ATPlite luminescence, 48 h; series mostly up to 57.5 µM
In short: as §1

HeLa = experiment: as above; details: Gynecologic cancer cell panel viability, ATPlite luminescence, 48 h; series mostly up to 57.5 µM
In short: as §1

Hek293T = experiment: as above; details: Gynecologic cancer cell panel viability, ATPlite luminescence, 48 h, control line for the selectivity index; series mostly up to 57.5 µM
In short: as §1

JEG-3 = experiment: as above; details: Gynecologic cancer cell panel viability, ATPlite luminescence, 48 h; series mostly up to 57.5 µM
In short: as §1

OV90 = experiment: as above; details: Gynecologic cancer cell panel viability, ATPlite luminescence, 48 h; series mostly up to 57.5 µM
In short: as §1

PA-1 = experiment: as above; details: Gynecologic cancer cell panel viability, ATPlite luminescence, 48 h; series mostly up to 57.5 µM
In short: as §1

SKOV3 = experiment: as above; details: Gynecologic cancer cell panel viability, ATPlite luminescence, 48 h; series mostly up to 57.5 µM
In short: as §1

Tov-21-G = experiment: as above; details: Gynecologic cancer cell panel viability, ATPlite luminescence, 48 h; series mostly up to 57.5 µM
In short: as §1

Tov112D = experiment: as above; details: Gynecologic cancer cell panel viability, ATPlite luminescence, 48 h; series mostly up to 57.5 µM
In short: as §1

NIH3T3 = experiment: qHTS assay to identify novel small-molecules to repurpose for Merkel cell carcinoma treatment (AID 1296009); details: MCC and control cell lines, CellTiter-Glo viability, 72 h; at 44.8 µM (top of the series) unless noted; also: nearly all actives have a fitted effect of over 60% in size
In short: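 Luminescence from CellTiter-Glo, read 10 min after addition at room temperature, reported viability following a 72 hr, 37 degree celsius treatment with NPC or MIPE compounds in titration; values normalized to plate controls.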

COc1c(OC2OC(CO)C(O)C(O)C2O)ccc(O)c1C(=O)OCc1ccccc1O[C@@H]1O[C@H](CO)[C@@H](O)[C@H](O)[C@H]1O (some centres not stated)
inactive: Potency (C33A) | Potency (CAOV3) | Potency (CASKI) | Potency (Es-2) | Potency (HeLa) | Potency (Hek293T) | Potency (JEG-3) | Potency (OV90) | Potency (PA-1) | Potency (SKOV3) | Potency (Tov-21-G) | Potency (Tov112D)

CC(C)(O)CNc1nc(Nc2ccnc(C(F)(F)F)c2)nc(-c2cccc(C(F)(F)F)n2)n1
inactive: Potency (C33A) | Potency (CAOV3) | Potency (CASKI) | Potency (Es-2) | Potency (HeLa) | Potency (Hek293T) | Potency (JEG-3) | Potency (OV90) | Potency (PA-1) | Potency (SKOV3) | Potency (Tov-21-G) | Potency (Tov112D)

OC[C@H]1O[C@@H](Oc2cc(O)cc(-c3cc4ccc(O)cc4o3)c2)[C@H](O)[C@@H](O)[C@@H]1O
inactive: Potency (C33A) | Potency (CAOV3) | Potency (CASKI) | Potency (Es-2) | Potency (HeLa) | Potency (Hek293T) | Potency (JEG-3) | Potency (OV90) | Potency (PA-1) | Potency (SKOV3) | Potency (Tov-21-G) | Potency (Tov112D)

C=CC(C)(O)CC/C=C(\C)C(=O)OCC1OC(OC2CCC3(C)C(CCC4(C)C3CC=C3C5CC(C)(C)C(O)CC5(C(=O)O)CCC34C)C2(C)C)C(O)C(OC2OC(CO)C(O)C(OC3OC(CO)C(O)C(OC4OC(COC5OC(CO)C(O)C(O)C5O)C(O)C(O)C4O)C3O)C2O)C1O (configuration not stated)
inactive: outcome (NIH3T3) inactive [at 9.27 µM] | activity change, negative = cytotoxicity (C33A) 4.36% [at 6.55 µM] | activity change, negative = cytotoxicity (CASKI) 11.9% [at 6.55 µM] | activity change, negative = cytotoxicity (Es-2) 0.769% [at 6.55 µM] | activity change, negative = cytotoxicity (HeLa) 3.26% [at 6.55 µM] | activity change, negative = cytotoxicity (Hek293T) 3.14% [at 6.55 µM] | activity change, negative = cytotoxicity (JEG-3) 7.76% [at 6.55 µM] | activity change, negative = cytotoxicity (OV90) 12.5% [at 6.55 µM] | activity change, negative = cytotoxicity (PA-1) 15.1% [at 6.55 µM] | activity change, negative = cytotoxicity (SKOV3) 0.954% [at 6.55 µM] | activity change, negative = cytotoxicity (Tov-21-G) 2.74% [at 6.55 µM] | activity change, negative = cytotoxicity (Tov112D) -3.38% [at 6.55 µM]

N#Cc1ccnc(N2C(=O)CC[C@H]2C(=O)N(c2cncc(F)c2)[C@H](C(=O)NC2CC(F)(F)C2)c2ccccc2Cl)c1
inactive: Potency (C33A) | Potency (CAOV3) | Potency (CASKI) | Potency (Es-2) | Potency (HeLa) | Potency (Hek293T) | Potency (JEG-3) | Potency (OV90) | Potency (PA-1) | Potency (SKOV3) | Potency (Tov-21-G) | Potency (Tov112D)

CC1(C)CCCC2(C)C3=C(C(=O)OC3O)C(O)CC12 (configuration not stated)
inactive: outcome (NIH3T3) | Potency (C33A) | Potency (CASKI) | Potency (Es-2) | Potency (HeLa) | Potency (Hek293T) | Potency (JEG-3) | Potency (OV90) | Potency (PA-1) | Potency (Tov-21-G) | Potency (Tov112D)

CC(O)C(O)/C=C/C=C/C(=O)O[C@@H]1C=C2COC(=O)[C@]2(O)[C@@]2(C)CCCC(C)(C)C12 (some centres not stated)
inactive: outcome (NIH3T3) inactive [at 17.4 µM] | Potency (C33A) | Potency (CASKI) | Potency (Es-2) | Potency (HeLa) | Potency (Hek293T) | Potency (JEG-3) | Potency (OV90) | Potency (PA-1) | Potency (SKOV3) | Potency (Tov-21-G) | Potency (Tov112D)

C=CCc1ccc(O[C@@H]2O[C@H](CO)[C@@H](O)[C@H](O)[C@H]2O)c(OC)c1
inactive: outcome (NIH3T3) | Potency (C33A) | Potency (CASKI) | Potency (Es-2) | Potency (HeLa) | Potency (Hek293T) | Potency (JEG-3) | Potency (OV90) | Potency (PA-1) | Potency (Tov-21-G) | Potency (Tov112D)

CC1(C)O[C@@]2(C)CC[C@@H]1C[C@@H]2OC1OC(CO)C(O)C(O)C1O (some centres not stated)
inactive: Potency (C33A) | Potency (CAOV3) | Potency (CASKI) | Potency (Es-2) | Potency (HeLa) | Potency (Hek293T) | Potency (JEG-3) | Potency (OV90) | Potency (PA-1) | Potency (SKOV3) | Potency (Tov-21-G) | Potency (Tov112D)

COC1(CC(C)C)NC(=O)C(O)(Cc2ccccc2)NC1=O (configuration not stated)
inactive: outcome (NIH3T3) | Potency (C33A) | Potency (CASKI) | Potency (Es-2) | Potency (HeLa) | Potency (Hek293T) | Potency (JEG-3) | Potency (OV90) | Potency (PA-1) | Potency (SKOV3) | Potency (Tov-21-G) | Potency (Tov112D)

CC1=CC(=O)CC(C)(CO[C@@H]2O[C@H](CO)[C@@H](O)[C@H](O)[C@H]2O)C1(O)/C=C/C(C)=C/C(=O)O (some centres not stated)
inactive: outcome (NIH3T3) inactive [at 17.4 µM] | Potency (C33A) | Potency (CASKI) | Potency (Es-2) | Potency (HeLa) | Potency (Hek293T) | Potency (JEG-3) | Potency (OV90) | Potency (PA-1) | Potency (SKOV3) | Potency (Tov-21-G) | Potency (Tov112D)

Cc1cc(C)c(S(=O)(=O)N(Cc2ccc(-c3cccc(S(C)(=O)=O)c3)cc2)Cc2ccc(C(F)(F)F)o2)c(C)c1
inactive: outcome (NIH3T3) | Potency (C33A) | Potency (CASKI) | Potency (Es-2) | Potency (HeLa) | Potency (Hek293T) | Potency (JEG-3) | Potency (OV90) | Potency (PA-1) | Potency (Tov-21-G) | Potency (Tov112D)

OC[C@H]1O[C@@H](n2cnc3c(NCc4ccc(O)cc4)ncnc32)[C@H](O)[C@@H]1O
inactive: outcome (NIH3T3) | Potency (CAOV3) | Potency (Es-2) | Potency (Hek293T) | Potency (OV90) | Potency (PA-1) | Potency (SKOV3)

CC1(CCC(=O)O)C(=O)C=CC23CC4CC(OC4(C)C2O)C13 (configuration not stated)
inactive: outcome (NIH3T3) | Potency (C33A) | Potency (CASKI) | Potency (Es-2) | Potency (HeLa) | Potency (Hek293T) | Potency (JEG-3) | Potency (OV90) | Potency (PA-1) | Potency (SKOV3) | Potency (Tov-21-G) | Potency (Tov112D)

CCC[C@@H]1C[C@@H](C(=O)N[C@H](C(C)Cl)[C@H]2O[C@H](SC)[C@H](O)[C@@H](O)[C@H]2O)N(C)C1 (some centres not stated)
inactive: Potency (C33A) | Potency (CAOV3) | Potency (CASKI) | Potency (Es-2) | Potency (HeLa) | Potency (Hek293T) | Potency (JEG-3) | Potency (OV90) | Potency (PA-1) | Potency (SKOV3) | Potency (Tov-21-G) | Potency (Tov112D)
